Screening results as filed in PubChem.
Rab9 prom act = Rab9 promoter activation; Huh7 Rab9 promoter-luciferase reporter, luminescence, 24 h; AID 485297; Potency, µM (titrated, usually from 9.22 µM), hits mostly activators; actives 2.8% (n = 320,000); note: nearly all actives have a fitted effect of over 60% in size
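Quantitative HTS format; Huh7 Rab9-luciferase reporter cells (1500/well) receive compound 2 h post-plating, incubate 24 h at 37 °C, then get luciferase reagent for 10 min before luminescence reading.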
SMN2 splice enh = enhancers of SMN2 splice variant expression; HEK293 SMN2-luciferase splicing reporter, luminescence, 30-36 h; actives 2.8% (n = 210,000); Potency, µM (highest dose often 46.1 µM), hits mostly activators; note: nearly all actives have a fitted effect of over 55% in size
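qHTS luciferase splicing reporter: luminescence rises when SMN2 exon 7 is included in transfected HEK293 cells. Compound exposure lasted 30-36 h at 37C, with 4.5 mM final sodium butyrate as control, followed by a ONE-Glo read.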
FLuc modulator = inhibits or activates purified firefly luciferase, miR-21 counter-screen; actives 6.9% (n = 360,000); Potency, µM (doses to about 57.5 µM), actives largely listed as inhibitors; purified FLuc, Km substrates, luminescence inhibition; P08659; AID 588342; note: nearly all actives have a fitted effect of over 55% in size
Target sequence (P08659 whole entry, looked up): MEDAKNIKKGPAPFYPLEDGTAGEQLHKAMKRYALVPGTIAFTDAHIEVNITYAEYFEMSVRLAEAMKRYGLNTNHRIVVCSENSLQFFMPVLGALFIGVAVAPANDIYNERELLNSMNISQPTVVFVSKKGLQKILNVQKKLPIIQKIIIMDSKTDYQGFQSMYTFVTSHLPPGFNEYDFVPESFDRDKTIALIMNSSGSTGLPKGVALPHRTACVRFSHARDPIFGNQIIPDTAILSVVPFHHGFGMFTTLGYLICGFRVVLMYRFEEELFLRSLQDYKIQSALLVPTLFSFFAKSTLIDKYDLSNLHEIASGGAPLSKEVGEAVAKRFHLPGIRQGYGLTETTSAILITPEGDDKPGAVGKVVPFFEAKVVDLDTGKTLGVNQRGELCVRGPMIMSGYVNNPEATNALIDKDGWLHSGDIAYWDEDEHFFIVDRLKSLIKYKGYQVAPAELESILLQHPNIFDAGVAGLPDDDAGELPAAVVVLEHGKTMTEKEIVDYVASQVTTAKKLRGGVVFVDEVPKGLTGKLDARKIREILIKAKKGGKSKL
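Purified P. pyralis luciferase, 10 nM final, with Km-level 10 uM D-luciferin and 10 uM ATP in 50 mM Tris acetate pH 7.5, 10 mM Mg acetate, 0.01% Tween-20, 0.05% BSA; 6-point qHTS titration about 60 µM downward; luminescence read.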
NPC1 prom act = NPC1 promoter activation; Huh7 NPC1 promoter luciferase reporter, 24 h; Potency, µM (series often up to 9.22 µM), hits mostly activators; actives 2.4% (n = 320,000); AID 485313; note: nearly all actives have a fitted effect of over 60% in size
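Readout is luciferase luminescence, reflecting NPC1 promoter activation in stably transfected Huh7 cells after 24 h compound exposure at 37 °C in reduced-serum medium with 10% FBS.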
KinaseGlo FLuc = blocks Kinase-Glo luciferase, a counter-screen artifact; Q27757; actives 0.28% (n = 200,000); Kinase-Glo luciferase, ATP luminescence, 8 min; Potency, µM (series often up to 38.3 µM), actives largely listed as inhibitors; note: nearly all actives have a fitted effect of over 60% in size
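Recombinant Kinase-Glo luciferase, 10 uM ATP (linear range), luciferin; imidazole pH 7.2 / KCl / MgCl2 / Tween / BSA buffer; 8 min RT; luminescence.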
ELG1 genotox = inducers of genotoxicity in HEK293T ELG1-luciferase cells. Potency, µM (titrated, usually from 46 µM), most hits filed as activators. AID 504466. actives 1.3% (n = 330,000). HEK293T ELG1-luciferase reporter, luminescence, 16 h; note: nearly all actives have a fitted effect of over 60% in size
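Cells (2,000/well) expressing the ELG1-luciferase fusion are dosed by pin tool and kept 16 hr at 37 °C, 5% CO2. Signal comes from ONE-Glo luciferase reagent after 30 min at room temperature.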
A number is an active result; 0 = inactive; ? = inconclusive; - = not tested or not shown; [ ] = dose if it differs, or a comment. The list is not random: actives were taken first. Their share in the collection is about 7.3%. Calls come from the whole dose curve; as a rule, active = well fitted curve in the direction sought with a large enough effect; inconclusive = small, poorly fitted or top-dose-only effect, or another doubt; inactive = no such curve, though single readings can be large; an effect the other way counts as inactive or inconclusive.

SMILES	Rab9 prom act	SMN2 splice enh	FLuc modulator	NPC1 prom act	KinaseGlo FLuc	ELG1 genotox
C=CCNC(=O)c1c(Cl)cnn1-c1ccc(C)cc1	3.2µM	-	17µM	2µM	-	?
c1ccc(N2CCCCC2)c(Nc2nc3ccccc3n3cnnc23)c1	0	-	0	0	-	0
COCCN(C(=O)Cc1cccs1)c1nnc(-c2ccncc2)s1	0	0	0	0	0	0
CC(=O)N1CCN(c2ccc(NC(=O)c3cc4ccccc4o3)cc2)CC1	0	-	?	0	-	0
CCc1nc2ccc(C(=O)N3CCN(CC)CC3)cc2nc1CC	0	-	0	0	-	0
Cc1[nH]c2ccccc2c1/C=N/NC(=O)c1cccc(Br)c1	0	-	?	0	-	0
COc1ccc(NC(=O)C2CCN(S(=O)(=O)c3c(C)nn(C)c3C)CC2)cc1	0	-	0	0	-	0
NC(=O)N/N=C/c1sc(=O)n(-c2ccccc2)c1Cl	0	-	?	0	-	0
CON	-	0	-	-	0	-
COc1cccc(Nc2ccccc2C(=O)O)c1	0	?	26.9µM	0	0	0
CN(C)c1ccc(C(C#N)c2ccccc2)nn1 (stereo unspecified)	1.4µM	0	0	3.2µM	0	0
Cc1ccc(Cn2c(SCc3ccc(C(=O)O)cc3)nc3cccnc32)cc1	-	0	16.9µM	-	-	-
COc1cccc(OC)c1C(=O)Nc1sc2c(c1C#N)CCC2	0	-	0	0	-	0
CCCc1cc(C(=O)NCc2ccccc2)no1	0	?	?	0	0	23µM
Cc1ccc2nc(-c3ccc(Cl)cc3)cc(C(=O)OCC(=O)c3ccccc3)c2c1	-	0	0	-	-	-
COc1cc(-c2nc(-c3cccnc3)no2)cc(OC)c1OC	0	0	0	0	0	0
CC(=O)NC(=O)c1ccc(-c2ccc(Cl)cc2)o1	0	-	5.4µM	0	0	0
COc1ccc(C(=O)/C=C/Nc2ccc(S(=O)(=O)Nc3cccc(C(C)=O)c3)cc2)cc1	0	0	0	0	0	0
Cc1cc(C)n2nc(-c3cccc(Br)c3)cc2n1	?	-	8.5µM	?	-	?
O=C(Nc1ccc(Br)cc1Cl)c1ccc2c(=O)n3c(nc2c1)CCC3	3.5µM	-	21µM	3.5µM	-	6.5µM
N#Cc1ccc(/C=C/C(=O)c2ccccc2)cc1	0	-	5.4µM	0	-	?
COc1cccc(/C=C/C(=O)c2cccc([N+](=O)[O-])c2)c1	0	0	8.5µM	0	0	?
N#Cc1ccc(CN2CCC3(CC2)CCN(C(=O)c2cccc(F)c2)CC3)cc1	-	0	-	-	0	-
S=c1nc(-c2ccccc2)oc2c1CCCC2	?	0	13µM	?	0	0
CC(=O)N(C)c1ccc(N=Nc2c(C)[nH]n(C(N)=S)c2=O)cc1	0.45µM	3.2µM	2.7µM	0.63µM	0	?
SMILES	Rab9 prom act	SMN2 splice enh	FLuc modulator	NPC1 prom act	KinaseGlo FLuc	ELG1 genotox
Cc1cccc(Cn2c(=O)n(-c3ccc(Cl)c(Cl)c3)c(=O)c3c(C)c(C)sc32)c1	-	0	0	-	-	-
N#C/C(=C/c1ccc(N2CCOCC2)o1)C(=O)Nc1ccccc1	2µM	14µM	2.7µM	2µM	0	?
COc1ccc(NC(=O)Nc2cc(-c3cn4cccnc4n3)ccc2OC)cc1	-	0	?	-	-	-
CCCCN1Cc2c(nc3cc(-c4ccco4)[nH]n3c2=O)C1=O	0	-	16.9µM	0	-	0
COc1ccc(-c2[nH]nc3nc(-c4cc(Br)ccc4OC)cc(C(=O)O)c23)cc1	-	-	0	-	-	-
COc1ccc(Cl)cc1NC(=O)c1c(NCc2cccs2)sc2c1CCCC2	-	-	0	-	-	-
C/C(Cl)=C/CSc1nn2c(=O)c3ccccc3nc2s1	?	0	12µM	?	0	?
O=C1c2ccccc2-c2ccc(N(Cc3ccc(Br)cc3)Cc3ccc(Br)cc3)cc21	-	0[9.22 µM]	-	-	0[7.66 µM]	-
COc1ccc(C(=O)Nc2ccc(C)cn2)c(OC)c1	0.35µM	-	0.19µM	?	?	0.092µM
CCOc1ccc(C(=O)Nc2ccc(C(=O)OCc3cc(=O)n4nc(CC)sc4n3)cc2)cc1	-	-	0	-	-	-
Cc1cc(C)cc(NC(=O)COC(=O)CCCC2=NS(=O)(=O)c3ccccc3N2)c1	0	0	0	0	0	0
CC(=O)c1sc2nc(-c3ccco3)ccc2c1N	?	-	3.8µM	?	-	21µM
O=C1CCC(c2ccccc2)=NN1c1nc2ccccc2s1	-	0[9.22 µM]	-	-	0[7.66 µM]	-
COc1cccc(Cn2ccn(-c3ccc(F)cc3)c(=O)c2=O)c1	-	-	0	-	-	-
CN(C)C=Nc1ccc2nc3c(cc2c1)[nH]c1ccccc13	1.4µM	-	1.3µM	1.3µM	-	?
Cc1ccc(C)c(C(=N)c2ccccc2Cc2ccccc2)c1	-	0[9.22 µM]	-	-	0[7.66 µM]	-
O=C1NN(c2ccccc2)C(=O)/C1=C/c1cccs1	0	0	19µM	0	0	0
COc1ccccc1CC(=O)Nc1ccc(NC(=O)c2cccs2)cc1	0	-	0	0	-	0
c1ccc(-c2nc(-c3ccco3)cs2)nc1	3.55µM	0	15.1µM	0	0	?
O=C(N/N=C/C(Br)=C/c1ccccc1)NC1CCCCC1	0	0	?	0	0	?
CCNC(=O)NC(=O)COC(=O)CCCSc1nc2ccccc2s1	0	0	19µM	0	0	0
O=C(O)[C@H]1CC=CC[C@@H]1C(=O)Nc1cccc(O)c1	-	0[9.22 µM]	-	-	0[7.66 µM]	-
COc1ncccc1-c1nnn(-c2ccc(C)cc2)n1	3.2µM	-	4.3µM	3.2µM	-	9.2µM
CCOc1ccc2c(c1)sc(=NC(=O)C1CC1)n2C	-	11.2µM	7.57µM	-	0	-
C/C(=N\Nc1nnc2c3ccccc3n(C)c2n1)c1ccc(C)o1	0	0	17µM	0	0	0
SMILES	Rab9 prom act	SMN2 splice enh	FLuc modulator	NPC1 prom act	KinaseGlo FLuc	ELG1 genotox
COCCNC(=O)/C(C#N)=C/c1ccc2c(c1)OCO2	0	-	?	0	0	0
O=C(NCC(=O)N1CCCC(C(F)(F)F)C1)c1ccc(Oc2ccccc2)cc1 (stereo unspecified)	2.5µM	-	0.27µM	?	-	?
Nc1nc(NC(=O)c2cccs2)nn1-c1ccccc1	2.5µM	11µM	17µM	2.8µM	0	?
CCSc1nnc2c(n1)OC(c1ccc(C)cc1)N(C(C)=O)c1ccccc1-2 (stereo unspecified)	-	0	0	-	-	-
Cc1ccc2onc(CC(=O)N(C)c3ccccc3)c2c1	-	-	4.8µM	-	-	-
Cc1ccccc1-c1nc(CNC(=O)NC2CCCCC2)c(C)o1	-	-	0	-	-	-
CS(=O)(=O)Nc1ccc(C(=O)Nc2ccc3ccccc3c2)cc1	0.63µM	-	2.4µM	?	-	?
COC(=O)C1=C(C)NC(=O)/C1=C\c1cc(C)n(-c2cc(C)cc(C)c2)c1C	0	0	0	0	0	0
